Assay outcomes (PubChem BioAssay)
Autophagy HCS: modulators of autophagy | MEF GFP-LC3 puncta imaging; test concentration mostly 10 µM | calls only at 10 µM (by protocol) | 190,000 compounds, 0.98% hits;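 active = percentage of spot-positive cells more than 3 SD above its plate mean, without a fluorescence outlier flag or 80% toxicity; inconclusive = no clear call, values can overlap the other calls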
Ins promoter up: MIN6 insulin promoter up-regulation; MIN6 insulin promoter-GFP reporter, high-content imaging; active compounds read high; z-score at 5 µM; 190,000 compounds, 0.3% hits;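 active = z-score above 3 at 5 µM with at least 500 cells counted in the well; inconclusive = wells under 500 cells, flagged as cytotoxic or low count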
PTEN del growth: suppresses growth of cells with PTEN deletion; HCT116 PTEN-null viability, CellTiter-Glo, 60 h; active compounds read low; viability, % at 10 µM; 140,000 compounds, 1.2% hits; AID 827;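 active = viability at or below a set limit, 4 SD under the median of all tested compounds, cut at about 3.7% in these data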;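 note: PTEN knockout HCT116 line with beta catenin targeted HCT116 as companion control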
HCT116 bCat-KO: beta-catenin-lacking colon tumor cell growth suppression; HCT116 beta-catenin knockout viability, CellTiter-Glo, 60 h; active compounds read low; viability, % at 10 µM; 140,000 compounds, 1.5% hits;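 active = viability at or under a set limit, the compound median less 4 SD, cut at about 6% in these data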
INS promoter inh: TRM-6 insulin promoter activity inhibition; TRM-6 cells (human fetal islet line), insulin promoter-eGFP reporter, imaging; reporter expression induced with tamoxifen; inhibition, % at 2 µM; 130,000 compounds, 0.9% hits; AID 1273;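 active = inhibition above the mean plus 3 SD, with well images judged a real hit on visual review, cut at about 60% in these data, passing the limit was not always enough; inconclusive = inhibition over the cutoff but images rejected on review; inactive = inhibition not above the cutoff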
Lmaj promast: Leishmania major promastigote growth inhibition | Leishmania major promastigotes, resazurin fluorescence viability | inhibition, % at 10 µM | 200,000 compounds, 9% hits; in the data active = inhibition above about 50%;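 note: promastigotes grown with compound for 44 hours at 28 °C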
Lmaj promast 1uM: inhibitors of Leishmania major promastigote growth, repeat at 1 uM | inhibition, % at 1 µM | 1,100 compounds, 13% hits | shares compounds with Lmaj promast | L. major promastigote growth, resazurin fluorescence, 48 h;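 active = inhibition above about 50% in both repeat tests, limit read from the data; inconclusive = one repeat under the set limit, the other over it; inactive = both repeats under the set limit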
A number is an active result; – = inactive; ? = inconclusive; · = not tested or not shown; + = active, no number. Rows were chosen to be rich in hits. Some 9.6% of all compounds tested hit in one or more screens of this group.

SMILES	Autophagy HCS	Ins promoter up	PTEN del growth	HCT116 bCat-KO	INS promoter inh	Lmaj promast	Lmaj promast 1uM
O=c1oc2ccccc2nc1/C=C(O)/C=C\c1ccccc1	–	–	–	–	–	99	–
Cc1ccc(C2C=C(c3ccc4c(c3)OCO4)Nc3ncnn32)cc1 (configuration not stated)	–	·	–	–	–	–	·
Cc1cc2nc3c(nc2cc1C)C1(C(=O)N(C)C)CCC3(C)C1(C)C (configuration not stated)	–	–	–	–	–	94	–
ClCc1nnc(-c2ccccc2)o1	–	–	–	–	–	101	–
O=C(NCc1ccco1)c1nc2nc(-c3cccs3)cc(C(F)(F)F)n2n1	–	–	–	–	·	–	·
CCOC(=O)CSc1nc(N)cc(=O)[nH]1	–	–	–	–	·	–	·
Cn1c(SCc2ccccc2)nnc1-c1cccs1	–	–	–	–	–	–	·
O=C(OCc1ccccc1)N1CCOCCOCCN(C(=O)OCc2ccccc2)CCOCCOCC1	–	·	–	–	–	61	–
O=[N+]([O-])c1cc(-c2nnc(C34CC5CC(CC(C5)C3)C4)o2)cc([N+](=O)[O-])c1	–	–	–	–	·	100	96
CCCCSc1nnc(-c2ccc(C)cc2)c2ccccc12	–	–	–	–	?	91	–
O=C(O)c1ccc2c3c(ncnc13)-c1ccccc1C2=O	–	–	–	–	·	98	–
c1ccc2nc3c(nc2c1)c1ccccc1n3CCN1CCOCC1	–	–	–	–	–	–	·
C=CCN(CC=C)C(=O)C(=O)c1cc(C)n(-c2ccc([N+](=O)[O-])cc2)c1C	–	·	–	–	–	98	–
CCOc1ccc(C(=O)Nc2ccc(N3CCCC3)cc2)cc1	–	–	–	–	·	–	·
COc1ccccc1N1Cc2ccccc2C1	–	–	–	–	–	91	–
COc1ccc(NC(=O)N(Cc2ccc(C)cc2)Cc2cccnc2)c(OC)c1	–	–	–	–	·	70	–
CCOC(=O)C(CCCCOc1ccc([N+](=O)[O-])cc1)C(=O)OCC	–	–	–	–	–	–	·
CCOC(=O)c1c(NC(=O)CSc2nnc(-c3c[nH]c4ccccc34)n2CCOC)sc2c1CCCC2	–	–	–	–	–	72	–
Cc1ccsc1C(=O)N1CCCC(CCC(=O)NCc2ccccc2F)C1 (configuration not stated)	–	–	·	·	·	–	·
CN1C(=O)C(c2nnc(Nc3cccc4ccccc34)s2)C2CC1(C)Oc1ccccc12 (configuration not stated)	–	–	–	–	–	72	–
O=C(c1cc2ccccc2o1)N1CCN(S(=O)(=O)c2cccs2)CC1	–	·	–	–	–	72	–
CC(C)Cn1c(N)c(C(=O)CSc2ccccc2)c(=O)n(C)c1=O	–	–	–	–	–	51	–
Cc1cccc(N2C(=O)CC(NNc3nc4ccccc4s3)C2=O)c1 (configuration not stated)	–	–	–	–	–	–	·
COc1ccc(N(CC(=O)NC2CCCC2)C(=O)CCC(=O)Nc2cc(C)on2)c(OC)c1	–	–	–	–	–	–	·
CCn1c(-c2ccc(N(C)C)cc2)nc2ccccc21	–	?	–	–	–	97	–
SMILES	Autophagy HCS	Ins promoter up	PTEN del growth	HCT116 bCat-KO	INS promoter inh	Lmaj promast	Lmaj promast 1uM
CCn1nnc(-c2ccccc2NS(=O)(=O)c2ccc(C(=O)OC)cc2)n1	–	–	–	–	–	–	·
COc1ccc(NC(=O)c2ccc3c(=O)n(Cc4ccco4)c(=S)[nH]c3c2)c(OC)c1	–	–	–	–	–	–	·
COc1cccc(COc2ccccc2C2Nc3ccc(Br)cc3C(=O)N2NC(=O)c2ccncc2)c1 (configuration not stated)	–	–	–	–	·	100	–
Cc1c([N+](=O)[O-])nnn1-c1cc(Cl)cc(Cl)c1	–	–	·	·	–	50	–
COc1cccc(-c2nnc(NC(C)=O)o2)c1	·	–	·	·	·	·	·
Clc1ccc(Nc2ccc(-n3ccnc3)nn2)cc1Cl	–	–	–	–	·	51	–
c1cc2c(cc1C1CCCCC1)c1c3n2CCCNC3CCC1 (configuration not stated)	+	?	0.7	0.5	–	100	–
c1ccc(-c2nc(CSc3nnnn3-c3ccccc3)cs2)cc1	–	–	–	–	·	–	·
Cc1nc2ncnn2c(C)c1Cc1ccc(Cl)cc1	–	–	–	–	–	–	·
Cc1nc2ccccc2c2oc(C(=O)NCCN3CCN(C)CC3)cc12	–	–	–	–	·	–	·
COc1ccc([N+](=O)[O-])cc1NC(=O)C1(c2ccc(OC)c(OC)c2)CCOCC1	–	·	·	·	–	–	·
COC(=O)/C=C1\C(=O)N(c2nc3ccccc3s2)C(=S)N1c1ccc(F)cc1	–	–	–	–	–	–	·
Cc1nnc(-c2ccccc2)nc1N1CCOCC1	–	–	–	–	–	–	·
O=C(COC(=O)c1cncc(Br)c1)NCc1ccccc1	–	–	·	·	·	–	·
Cc1ccc(S(=O)(=O)Cn2nnnc2CN(Cc2ccco2)CC2CCCO2)cc1 (configuration not stated)	–	–	–	–	–	53	–
CC(C)(C)C(=O)/C=c1\[nH]c(=O)/c(=C\c2ccc(F)cc2)s1	–	–	–	–	–	73	–
O=C(O)c1cc2c(s1)-c1ccccc1CC2	–	–	–	–	–	53	–
Cc1ccc2nc3cc([N+](=O)[O-])cc([N+](=O)[O-])c3cc2c1	+	·	·	·	–	101	100
CC(C)(O)C#Cc1ccc(C(=O)NCc2ccccc2F)cc1	–	–	–	–	–	–	·
O=C(Cn1ccc([N+](=O)[O-])n1)Nc1nccs1	–	–	–	–	–	77	–
CCC(C)NC(=O)CNC(=S)N(Cc1ccccc1)Cc1cccnc1 (configuration not stated)	–	·	–	–	–	75	–
O=C(O)CC(NC(=S)NCc1ccccc1)C(=O)O (configuration not stated)	–	–	–	–	–	80	–
Cn1c(=O)n(CCOc2ccc([N+](=O)[O-])cc2)c2ccccc21	·	–	·	·	·	·	·
CCS(=O)(=O)c1nnnn1-c1ccccc1S(C)(=O)=O	–	–	–	–	–	54	–
COC(=O)c1ccc(COc2ccc(C3C4=C(CCCC4=O)Nc4onc(C)c43)cc2)cc1 (configuration not stated)	–	–	–	–	–	100	55
SMILES	Autophagy HCS	Ins promoter up	PTEN del growth	HCT116 bCat-KO	INS promoter inh	Lmaj promast	Lmaj promast 1uM
O=C(O)c1ccc(NC(=S)NC(NC(=O)c2ccco2)C(Cl)(Cl)Cl)cc1 (configuration not stated)	–	–	–	–	–	–	·
CCc1ccc(/C=C/c2c[nH]c3ccccc23)[n+](CC)c1	–	?	–	–	–	100	–
COc1cc(OC)cc(C(=O)NCCNC(=O)c2ccco2)c1	–	–	–	–	–	–	·
Cc1ccc(C)c(N2CCN(C(=O)c3ccc(CSc4nc5ccncc5[nH]4)cc3)CC2)c1	–	–	–	–	–	89	?
Cc1ccc(C2(C(F)(F)F)NC(=O)N3CCN=C3S2)cc1 (configuration not stated)	–	–	–	–	–	–	·
COCCOC(=O)c1c(C)oc2ccc(O)c(CN3CCC(C)CC3)c12	–	–	–	–	–	–	·
O=C(CSc1ccc(-c2ccc3c(c2)OCO3)nn1)Nc1nccs1	–	–	·	·	–	–	·
Clc1ccc(-c2nnc(-c3ccco3)nc2N2CCCCC2)cc1	–	–	–	–	–	64	–
O=C(N/N=C/c1ccccn1)c1ccc(N/N=C/c2ccccn2)cc1	–	–	·	·	–	–	·
